Hits are enriched below; roughly 3.2% of the tested compounds scored in any of these assays.
TROY NFkB inh: blocks TROY-dependent signaling in reporter cells; Q293 LMP1-TROYcd NF-kB luciferase reporter, 4 h; inhibition, % at 10 µM; actives 0.98% (n = 360,000); AID 1347056;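 active = compounds whose plate-normalised and pattern-corrected inhibition of the luciferase reporter signal at the single screening dose is 50% or more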
EWS-Fli inh: inhibitors of EWS/Fli oncoprotein transcriptional activity | actives 0.67% (n = 350,000) | A673 NR0B1-luciferase reporter, viability-normalised | inhibition, % at 12.6 µM | AID 651661;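 active = mean inhibition of at least 50% after viability correction, with every replicate also passing that limit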;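 also: firefly luciferase signal divided by Alamar Blue viability fluorescence both relative to DMSO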
PAX8 reporter: inhibitors of PAX8 transcriptional activity in RMG-I cells. inhibition, % at 12.6 µM. RMG-I TPO-luciferase reporter, SteadyGlo, 24 h. actives 1.2% (n = 360,000);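 active = mean replicate inhibition at least 60% with every replicate also reaching 60%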;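 also: luciferase light reporting Pax8 driven TPO promoter activity; plate controls were median of neutral control wells for no effect and mitoxantrone controls for full effect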
TWEAK-Fn14 inh: inhibitors of TWEAK-Fn14 interaction signaling; AID 1159606; actives 2% (n = 360,000); TWEAK-stimulated Fn14 reporter cells, luciferase luminescence, 8 h; inhibition, % at 10 µM; in the data active = inhibition above about 50%
EBV LMP1 NFkB: Epstein-Barr LMP1 NF-kappaB reporter inhibition; LMP1-induced NF-kappaB luciferase reporter cells, luminescence; actives 0.69% (n = 350,000); inhibition, % at 12.5 µM; in the data active = inhibition above about 41%;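 also: 0% = neutral control wells and 100% = reference inhibitor control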
LGR2 inh: inhibitors of bursicon-induced Drosophila LGR2 receptor cAMP signaling; HEK293 LGR2, CRE-luciferase, bursicon-stimulated, 4 h; inhibition, % at 9.99 µM; actives 0.35% (n = 380,000); AID 720647;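 active = drop in luminescence signal, shown as inhibition above about 50% in the replicate tests, limit read from the data, passing the limit was not always enough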;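 also: agonist challenge used bursicon conditioned medium at about half maximal strength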
Numbers without * were called inactive; x = no result shown.

SMILES | TROY NFkB inh | EWS-Fli inh | PAX8 reporter | TWEAK-Fn14 inh | EBV LMP1 NFkB | LGR2 inh
Cc1ccc(C(C#N)c2ccc3c(C(F)(F)F)cc(C(F)(F)F)nc3n2)cc1 (stereo not drawn) | 45 | x | x | 50* | 30 | x
COc1ccc2[nH]c3c(c2c1)CCNC3=O | 25 | -12 | -24 | 61* | 17 | -13
O=C(CCN1CCCCC1)N[C@H]1C=C[C@@H](CC(=O)N2CCC(Cc3ccccc3)CC2)O[C@H]1CO | x | 2 | 8 | x | x | 2
Cc1ccc(SC(C)c2nc(-c3ccccc3)no2)cc1 (stereo not drawn) | -43 | x | x | -5 | 59* | x
CCCN(CC(=O)Nc1ccccc1C)C(=O)CCl | -3 | 40 | 61* | 49 | 72* | 1
CO[C@H]1CN(C)C(=O)c2cc(NC(=O)c3cccc(F)c3)ccc2OC[C@@H](C)N(CC2CC2)C[C@@H]1C | x | 0 | -10 | x | x | 1
O=C(NCC[C@@H]1CC[C@H](NC(=O)C2CCC2)[C@H](CO)O1)c1ccc(F)cc1 | x | -2 | 6 | x | x | 1
CC(C(=O)O)c1ccc(N2Cc3ccccc3C2=O)cc1 (stereo not drawn) | 8 | 51* | 42 | 70* | 30 | x
COc1ccc(S(=O)(=O)Nc2ccc3c(c2)CC(=O)N([C@H](C)CO)C[C@@H](C)[C@H](CN(C)C(=O)Nc2ccc(F)cc2)O3)cc1 | x | -9 | -11 | x | x | 0
CO[C@@H]1CC[C@H]2CCOc3ccc(C#N)cc3C(=O)N(C)[C@@H](C)C(=O)N(C)C[C@@H]1O2 | x | -13 | -7 | x | x | 9
COC(=O)c1cc(Cl)c(NC(=O)c2cc3ccccc3o2)cc1OC | x | x | x | 54* | -9 | x
CCc1nn2cc(C(=O)c3cc(Cl)ccc3O)cnc2c1-c1ccc(F)cc1 | 65* | 7 | -2 | 64* | -1 | 43
O=C1/C(=C/c2cccc([N+](=O)[O-])c2)CCc2ccccc21 | -39 | x | -21 | 93* | -5 | -3
Cc1ccc(N=Nc2ccc3ccccc3c2O)cc1 | 78* | 55* | -26 | 95* | 4 | 30
O=C1C2C(C(=O)N1/N=C/c1ccc([N+](=O)[O-])o1)C1C=CC2C12CC2 (stereo not drawn) | -16 | x | 20 | 49 | -24 | 4
C(=N\Nc1nc2ccccc2s1)/c1ccc2c(c1)OCO2 | 5 | -22 | 32 | 36 | -33 | x
CCCNC(=O)[C@@]1(c2ccc([N+](=O)[O-])cc2)CC(=O)N(CC23CC4CC(CC(C4)C2)C3)[C@@H]1c1ccc(CO)cc1I | x | 42 | 105* | x | x | x
c1ccc(-n2cnc3cc(NCc4cccs4)ccc32)cc1 | 83* | x | x | 93* | 12 | x
O=C(CN(Cc1ccccc1)C(=O)CCl)c1cccc(Br)c1 | 5 | 50 | 44 | 66* | -4 | 25
CC1(C)C(C=C(Cl)Cl)C1C(=O)N/N=C/c1ccccc1F (stereo not drawn) | 22 | 18 | 4 | -10 | -3 | -1
O=c1c2ccccc2nc(-c2ccco2)n1CCc1ccc(O)cc1 | 33 | 13 | 11 | 64* | 9 | 8
O=C(CN1CCN(S(=O)(=O)c2ccc(F)cc2)CC1)Nc1cccc(C(F)(F)F)c1 | 3 | x | x | -1 | 74* | -3
COc1ccc(-c2nc3ccccc3n2Cc2ccccc2)cc1 | -11 | x | x | -23 | 1 | -2
CCOc1cc(C=O)cc(N=Nc2cccc([N+](=O)[O-])c2)c1O | 19 | 2 | 17 | 24 | -10 | 4
CC1(c2ccccc2)NC(=O)N(CC(=O)NCCC2=CCCCC2)C1=O (stereo not drawn) | 57* | x | 10 | 2 | -11 | x
Cc1noc(C)c1NC(=O)N(C)C[C@@H]1Oc2ccc(NS(=O)(=O)c3ccccc3)cc2CC(=O)N([C@@H](C)CO)C[C@@H]1C | x | -12 | -7 | x | x | 9
O=C1CCCN1CCCNCCCn1cnc2c(OCc3ccccc3)ncnc21 | 2 | 4 | 8 | 18 | 3 | -9
O=C(CCCSc1nc(-c2ccco2)cc(C(F)(F)F)n1)NCC1CCCO1 (stereo not drawn) | x | x | x | 71* | 3 | x

Screens (PubChem)
